Experimental data from PubChem BioAssay AID1239 (SRMLSC, 2008).
The campaign covered roughly 190,000 compounds. About 3,100 (1.6%) were called active. No stated cut-off is given here; in the data, active means fold change above about 3.3; inconclusive means no clear call, values can overlap the other calls; inactive means below that. What follows is part of a selection rich in actives, with near analogues and random picks from the rest.

Test: activators of NF-kB expression in neurons, primary screen, cell-based, HTS (AID 1239)
Conditions: human neuronal cells, NF-kB reporter expression; at 12.5 µM; stronger effect = higher value

Structure (SMILES)	fold change
CNc1nc(Nc2ccc(C)c(Cl)c2)nc(N)c1[N+](=O)[O-]	5.21 (active)
COCC1CCCN(Cc2nc(-c3ccc4c(c3)OCO4)no2)C1 (centres undefined)	1.62 (inactive)
CSc1ccccc1NC(=O)CN(C)CC(=O)Nc1ccc(Cl)cc1[N+](=O)[O-]	1.29 (inactive)
Cn1cc(/C=C/c2nc3ccccc3c(=O)n2-c2cccc([N+](=O)[O-])c2)c2ccccc21	1.02 (inactive)
COc1cccc(NC(=S)N(Cc2ccc(C)cc2)Cc2ccccn2)c1	1.01 (inactive)
CC(=O)Nc1ccc(NC(=O)C(C)n2c3ccccc3c3nc(=O)cc(C)n32)cc1 (centres undefined)	1.25 (inactive)
Cc1noc(C)c1/C=N/Nc1ccc2ccccc2n1	4.12 (active)
COc1ccc(N2CCN(C(=O)/C(C#N)=C/c3ccccc3)CC2)cc1	0.72 (inactive)
CC(NCc1nc2ccccc2n1C)C12CC3CC(CC(C3)C1)C2 (centres undefined)	0.85 (inactive)
Cc1ccc(Cn2ccc(NC(=O)c3cc(C(C)C)on3)n2)cc1	1.16 (inactive)
O=C(Nc1nc(-c2ccncc2)cs1)C1COc2ccccc2O1 (centres undefined)	1.25 (inactive)
CNc1nccc(-c2ccc(Cl)cc2)c1C#N	1.47 (inactive)
COc1cc(NC(=S)N2CCCC(C)C2)cc(OC)c1OC (centres undefined)	1.11 (inactive)
COc1ccc(-c2nc3cc([N+](=O)[O-])ccc3o2)cc1OC	1.48 (inactive)
O=C(Nc1ccn(Cc2ccc(F)cc2)n1)c1ccncc1	1.08 (inactive)
Cc1ccc2cc3cc(C(=O)N4CCCCCC4)oc3nc2c1	4.26 (active)
Cc1ccnc(NC(=O)CCC(=O)N(CC(=O)NCc2ccccc2)Cc2ccco2)c1	0.85 (inactive)
c1ccc2[nH]c(-c3nc4ccccc4[nH]3)nc2c1	2.17 (inactive)
N/C(=N\OC(=O)CCC1CCCCC1)c1ccccn1	4.01 (active)
Brc1ccc(C2CC(c3ccccc3)=Nc3ccccc3N2)cc1 (centres undefined)	3.44 (active)
O=C(CSc1ccsc1[N+](=O)[O-])N1CCCCC1	1.39 (inactive)
CS(=O)(=O)c1sc2nc(-c3ccccc3)cc(-c3ccccc3)c2c1N	1.16 (inactive)

Structure (SMILES)	fold change
N#Cc1c(NC(=O)C2CCCO2)sc2c1CCCCC2 (centres undefined)	1.1 (inactive)
CC(C)CNC(=O)c1cc(-c2ccc(Br)cc2)on1	0.98 (inactive)
COc1ccc2[nH]c(=O)c(-c3noc(-c4ccc(F)cc4)n3)cc2c1	1.09 (inactive)
Cc1ccc(C(=O)N/C(=C\c2cccs2)C(=O)NCCc2ccccn2)cc1C	1.8 (inactive)
C=CCN(Cc1nc(-c2cc(OC)c3c(c2)OCO3)oc1C)C1CCS(=O)(=O)C1 (centres undefined)	1.14 (inactive)
O=C1CCCC2=C1C(c1cccs1)CC(=O)N2c1ccc(F)cc1 (centres undefined)	1.01 (inactive)
Cc1ccc2c(=O)oc(N(C)C)nc2c1	0.93 (inactive)
NC(=O)c1ccc(N2CCOCC2)nc1	0.96 (inactive)
CC1=NN(c2ccccc2)C(=O)C1C(=O)c1ccc([N+](=O)[O-])cc1 (centres undefined)	0.91 (inactive)
COc1ccc(-n2ncc3c(N4CCCc5ccccc54)ncnc32)cc1	1 (inactive)
C=CCn1c(CCNC(=O)c2ccccc2F)nnc1SCC(=O)Nc1ccc(OC)cc1	1.12 (inactive)
O=C(CCc1nnc(CCCCc2ccccc2)o1)NC(c1cccnc1)C(F)(F)F (centres undefined)	0.86 (inactive)
Clc1ccc(Nc2nc(-c3cccs3)cs2)nc1	12.4 (active)
Clc1ccc(-c2nnc(SCc3nc4ccccc4s3)o2)cc1	1.18 (inactive)
COc1ccc(-c2cn3ccsc3n2)cc1	5.24 (active)
COc1ccc(-c2nnc(SCC(=O)c3cccs3)o2)c(OC)c1	5.16 (active)
COc1ccc(NC(C)=O)cc1NC(=O)CN1CCN(C2c3ccccc3-c3ccccc32)CC1	3.62 (active)
O=C(N/N=C/C=C/c1ccco1)c1cccs1	1.09 (inactive)
COC(=O)C(=Nc1ccccc1)/C(C(=O)C(=O)N(C)c1ccccc1)=C(\O)c1ccc(Cl)cc1	0.95 (inactive)
CCCNS(=O)(=O)c1ccc(CCC(=O)N2CCCC2)cc1	1.25 (inactive)
COc1cccc(C(=O)NNC(=O)c2ccccc2Br)c1	1.05 (inactive)
O=C(NC1CCCC1)C(c1ccc(N2CCOCC2)cc1)N(C(=O)c1ccco1)c1ccccc1F (centres undefined)	1.05 (inactive)

Structure (SMILES)	fold change
O=C(NC1CCCC1)c1ccc(Br)s1	1.12 (inactive)
CC(C)(C)NS(=O)(=O)c1ccc(NC(=O)NC2CCCCC2)cc1	0.89 (inactive)
O=C(c1cccc(C(=O)N2CCc3ccccc32)n1)N1CCc2ccccc21	0.82 (inactive)
O=[N+]([O-])c1ccc(N2CCN(c3ccc(O)cc3)CC2)c(Cl)c1	4.06 (active)
COc1cccc(/C(C)=N/Nc2ncc(Cl)cc2Cl)c1	1.88 (inactive)
CC(C)C(=O)Nc1c(C(=O)c2ccc(F)cc2)oc2ccccc12	0.89 (inactive)
Cc1csc(NC(=S)Nc2cccc(Cl)c2)n1	3.32 (active)
COc1ccc(NS(=O)(=O)c2cc(NC(=O)C3CCCCC3)ccc2N2CCOCC2)cc1	0.72 (inactive)
CCOC(=O)/C(C#N)=C/c1ccc(N2CCCCC2)cc1	3.43 (active)
Cc1nnc(SC(C(=O)Nc2cc(Cl)cc(Cl)c2)c2ccccc2)[nH]c1=O (centres undefined)	1.02 (inactive)
Cn1nnc2cc(C(=O)NCCC3=CCCCC3)ccc21	3.75 (active)
CCOC(=O)C1(Cc2ccccc2C(F)(F)F)CCN(C(=O)c2cc(C)n(C)n2)CC1	1.81 (inactive)
CN1CCN(C(c2cc3cc4c(cc3[nH]c2=O)OCCO4)c2nnnn2C2CCCC2)CC1 (centres undefined)	1.27 (inactive)
COC(=O)c1sc(NC(=O)c2csc3c2CCCC3)nc1C	4.92 (active)
Cc1nc2sc(C(=O)c3ccccc3)c(N)c2c2c1CCCC2	1.93 (inactive)
CCOC(=O)N1CCN(C(=O)CSc2nc(C)nc3c2c(=O)n(C)c(=O)n3C)CC1	0.96 (inactive)
COc1ccc(C(=O)NC(=S)Nc2ccc(N3CCCC3)cc2)cc1OC	0.99 (inactive)
O=c1[nH]n(-c2ccc([N+](=O)[O-])cc2)c(=O)c2ccccc12	1 (inactive)
Cn1c(N)c(C(=O)COC(=O)/C=C/c2ccc(OC(F)F)cc2)c(=O)n(C)c1=O	1.25 (inactive)
O=C(COC(=O)CNC(=O)c1ccccc1F)NCC(F)(F)F	1.05 (inactive)
